From PubChem BioAssay (EPA / NIEHS)
Inconclusive results are not listed. Calls of active or inactive are those of the source. The calls were made as follows, unless noted: active = hit-call score of the fitted dose curve at least 0.9, where 1 is the maximum; inactive = score below 0.9.

Legend:
[1] = CCTE_Harrill_HTTr_Viability_MCF7: CCTE's 6-hour Cell Viability Assessment for the High-Throughput Transcriptomics (HTTr) Platform, in MCF-7 cells cultured in DMEM + 10% fetal bovine serum, Harrill Lab (AID 2284010)
Summary of the method: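 Eight-point concentration series, six-hour exposure. Propidium iodide exclusion imaged to assess membrane integrity as a cytotoxicity readout; bidirectional fitting was done with DMSO as negative control and activity baseline.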

[2] = CCTE_Harrill_HTTr_Apoptosis_MCF7: CCTE's 6-hour Apoptosis Assessment for the High-Throughput Transcriptomics (HTTr) Platform, in MCF-7 cells cultured in DMEM + 10% fetal bovine serum, Harrill Lab (AID 2284011)
Summary of the method: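 High-content imaging of CellEvent Caspase 3/7 Green signal follows a six-hour exposure, with eight concentrations per chemical. MCF-7 cells grown in DMEM plus 10% fetal bovine serum; activity fitted in both directions against DMSO.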

[3] = CCTE_Harrill_HTTr_CellCount_MCF7: CCTE's Cell Proliferation Assessment for the High-Throughput Transcriptomics (HTTr) Platform, Harrill Lab (AID 2284012; active = hit-call score of the fitted dose curve at least 0.9, where 1 is the maximum;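 also: count of Hoechst-stained nuclei per well by high-content imaging in MCF-7 cells; cells exposed to compound for six hours; intended direction is loss of nuclei count meaning fewer cells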)
Summary of the method: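 For this full-screen endpoint, MCF-7 cultures received eight compound dilutions for six hours. Well nuclei counts from Hoechst imaging were analyzed relative to DMSO.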

Measured: outcome

COc1ccc(O)cc1
inactive: all assays above

CCCCCC(CO)CCC (stereo unspecified)
inactive: all assays above

CC1CC(OC(=O)c2ccccc2O)CC(C)(C)C1 (stereo unspecified)
inactive: all assays above

O=[N+]([O-])c1cc(C(F)(F)F)ccc1Cl
inactive: all assays above

CCN(CC)CCOC(=O)c1ccc(N)cc1
inactive: all assays above

Cc1ccc(O)c(C(C)(C)C)c1
inactive: all assays above

Cc1ccc(C=O)cc1
inactive: all assays above

CC1CCC2CC1C2(C)C (stereo unspecified)
inactive: all assays above

CC1=CCC(O)(C(C)C)CC1 (stereo unspecified)
inactive: all assays above

CC(C)=CCCC(C)=CCCC(C)=CCO
inactive: all assays above

NC(=O)NC1NC(=O)NC1=O (stereo unspecified)
inactive: all assays above

N#Cc1ccccc1
inactive: all assays above

CC(=O)OCCOC(C)=O
inactive: all assays above

NCCCCCCN
inactive: all assays above

CCCCCCCCCC=O
inactive: all assays above

OCCOCCOCCOCCO
inactive: all assays above

CCCCCCCCC
inactive: all assays above

CC(=O)/C=C/C1=C(C)CCCC1(C)C
inactive: all assays above

CN(CCOc1ccc(CC2SC(=O)NC2=O)cc1)c1ccccn1 (stereo unspecified)
inactive: all assays above

C=C(C)[C@@H]1CC[C@@H](C)C[C@@H]1O
inactive: all assays above

O=C(O)CN(CCN(CC(=O)O)CC(=O)O)CCN(CC(=O)O)CC(=O)O
inactive: all assays above

CC1(C)[C@H]2CC[C@]1(C)[C@H](O)C2
inactive: all assays above

CCC(C)CCCC(C)(C)O (stereo unspecified)
inactive: all assays above

O=C(O)COCCN1CCN(C(c2ccccc2)c2ccc(Cl)cc2)CC1 (stereo unspecified)
inactive: all assays above

Cc1ccc(C(C)C)cc1O
inactive: all assays above

CC1(C)CCC(C)(C)c2cc(C(=O)Nc3ccc(C(=O)O)cc3)ccc21
inactive: all assays above

CN(C)CCOCCN(C)C
inactive: all assays above
